In PubChem BioAssay AID1159580 (chemical genetic matrix, 2015):
Out of some 5,500 compounds screened, about 2,000 (36%) were called active. About 18% were inconclusive and are not listed. The list shows a part of the results. A number with no mark means an inactive call. Cut-off read from the data, not from the text of the source: active = normalized growth mostly below about 0.91 (no sharp cut-off); inconclusive = no clear call, values can overlap the other calls; inactive = mostly above about 0.92.

Assay: chemical genetic growth profiling, strain panel (AID 1159580);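 note: tested at 20 µM; growth read once vehicle control cultures reached saturation at 30 °C; 1 = growth at the plate median or of vehicle wells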
Details: S. cerevisiae deletion strains, growth OD

## N#Cc1c(N)sc2c1CCCCC2
Locus YAL013W, strain DEP1, stronger effect = lower value
  normalized growth: 0.959
Locus YBR229C, strain ROT2, stronger effect = lower value
  normalized growth: 0.951
Locus YCL061C, strain MRC1, stronger effect = lower value
  normalized growth: 0.945
Locus YDL101C, strain DUN1, stronger effect = lower value
  normalized growth: 0.971
Locus YDR150W, strain NUM1, stronger effect = lower value
  normalized growth: 1.02
Locus YEL061C, strain CIN8, stronger effect = lower value
  normalized growth: 0.903 (active)
Locus YGR078C, strain PAC10, stronger effect = lower value
  normalized growth: 0.961
Locus YHR030C, strain SLT2, stronger effect = lower value
  normalized growth: 0.616 (active)
Locus YHR087W, strain rtc3, stronger effect = lower value
  normalized growth: 0.975
Locus YJL187C, strain SWE1, stronger effect = lower value
  normalized growth: 0.963
Locus YJR043C, strain POL32, stronger effect = lower value
  normalized growth: 0.992
Locus YJR075W, strain HOC1, stronger effect = lower value
  normalized growth: 0.945
Locus YKL190W, strain CNB1, stronger effect = lower value
  normalized growth: 0.927 (active)
Locus YLR039C, strain RIC1, stronger effect = lower value
  normalized growth: 0.96
Locus YLR058C, strain SHM2 (second series), stronger effect = lower value
  normalized growth: 0.956
Locus YLR085C, strain ARP6, stronger effect = lower value
  normalized growth: 0.714 (active)
Locus YLR262C, strain YPT6, stronger effect = lower value
  normalized growth: 0.955
Locus YML094W, strain GIM5, stronger effect = lower value
  normalized growth: 0.878
Locus YMR219W, strain ESC1, stronger effect = lower value
  normalized growth: 0.95
Locus YMR263W, strain SAP30, stronger effect = lower value
  normalized growth: 0.984
Locus YMR307W, strain GAS1, stronger effect = lower value
  normalized growth: 0.662 (active)
Locus YNL153C, strain GIM3, stronger effect = lower value
  normalized growth: 0.953
Locus YNL298W, strain CLA4 (second series), stronger effect = lower value
  normalized growth: 0.944
Locus YNL322C, strain KRE1, stronger effect = lower value
  normalized growth: 0.964
Locus YNR030W, strain Alg12, stronger effect = lower value
  normalized growth: 0.895
Locus YPL055C, strain LGE1, stronger effect = lower value
  normalized growth: 0.97
Locus YPL241C, strain CIN2, stronger effect = lower value
  normalized growth: 0.846 (active)
Locus YPR135W, strain CTF4, stronger effect = lower value
  normalized growth: 0.498 (active)
